# Assay outcomes (PubChem)
# HCMV antiviral – blocks human cytomegalovirus replication | HFF cells, HCMV-luciferase reporter, 72 h; active compounds read low | activity change, negative = inhibition, % at 57.5 µM | actives 4.5% (n = 410,000); in the data active = activity change below about -60%; inconclusive = no clear call, values can overlap the other calls; inactive = above about -39%
#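 After 16 h attachment at 37C, HFF cells received test compound and HCMV-luciferase (1 PFU/cell); reporter luminescence read 72 h later, data normalized against buffer-only and known inhibitor Salinomycin.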
# MARV entry inh – inhibitors of Marburg virus binding or cell entry | Marburg virus pseudotyped entry inhibition, cell reporter | actives 1.8% (n = 300,000) | Potency, µM (series often up to 37.8 µM), most hits filed as inhibitors | AID 540276; calls by dose curve; tested in HEK293 cells
# Lassa entry inh – blocks Lassa virus binding to or entry into cells. actives 1.2% (n = 300,000). AID 540256. Potency, µM (series often up to 37.9 µM), actives largely listed as inhibitors. Lassa virus pseudotype entry inhibition, cell reporter; calls by dose curve; tested in HEK293 cells; also: nearly all actives have a fitted effect of over 50% in size
# HCV inh – inhibitors of hepatitis C virus infection. AID 651820. Huh7.5.1 HCVcc-Cre infection, luciferase reporter, 44 h. Potency, µM (doses to about 41.8 µM), hits mostly inhibitors. actives 3.4% (n = 340,000); active = well fitted inhibition curve with a large enough effect; inconclusive = small, poorly fitted or top-dose-only effect, or another doubt; inactive = no such curve, though single readings can be large or run the other way
#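 Infectious HCV cell culture screen: compound-treated cells (1,000/well, pre-plated 4 h) are infected with HCVcc-Cre at roughly 0.5 moi and grown 44 h. Infection is quantified by luciferase signal after 15 min substrate incubation at room temperature.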
# FMDV inh – foot and mouth disease virus antiviral activity | FMDV antiviral cell-based qHTS | AID 1159524 | actives 1.2% (n = 410,000) | Potency, µM (highest dose often 57.9 µM), hits mostly inhibitors; calls by dose curve; tested in HEK293T cells; also: read-out not given here; nearly all actives have a fitted effect of over 45% in size
# A number is an active result; . = inactive; ? = inconclusive; / = not tested or not shown; ! = not confirmed by another sample. Hits are enriched below; roughly 7.9% of the tested compounds scored in any of these assays.
SMILES,HCMV antiviral,MARV entry inh,Lassa entry inh,HCV inh,FMDV inh
O=C(NCCc1ccc2c(c1)OCCO2)c1cccc(F)c1,-73.2,.,.,?,.
CCOc1ccc2oc(=O)cc(CN3CCN(C(=O)c4ccc(Cl)cc4)CC3)c2c1,-66.5,.,.,/,.
COc1ccc(-c2nc(SCC(=O)NC(C)CCc3ccccc3)n[nH]2)cc1 (centres undefined),-89.1,/,?,/,?
CN1C(=O)c2ccc(NC(=O)c3ccc(N4CCCCC4)c([N+](=O)[O-])c3)cc2C1=O,.,.,.,.,17.8µM
Oc1[nH]c(N=C2N=c3ccccc3=N2)c2ccccc12,-97,?,?,.,.
COc1ccc(N2CCN(c3ccc(NC(=O)C4CCCCC4)cc3C#N)CC2)cc1,.,.,.,.,.
COC(=O)C1=CN(c2ccc(OC)cc2)C=C(C(=O)OC)C1c1cccc(F)c1,.,/,/,?,.
Cc1cc(Oc2ccc(-c3ccccc3)cc2)n2ncnc2n1,.,.,.,.,39.8µM
CC(C)Cn1cc(NC(=O)NCc2ccccc2)c2ccccc2c1=O,.,/,?,/,.
COc1cccc(CN2C(=O)NC(C)(C3CCN(Cc4cccc(O)c4)CC3)C2=O)c1OC (centres undefined),/,/,/,/,.
CCN(CC)S(=O)(=O)c1cc(NC(=O)CCCOc2ccc(C(C)=O)cc2)ccc1C,.,?,?,10µM,15.8µM
COc1cc(Nc2cc3c(cn2)nc(-c2ccco2)n3C)cc(OC)c1OC,.,/,/,/,/
COc1ccc(C(=O)NCCNC(=O)c2ccccn2)cc1,.,.,.,.,.
Cc1cccc2cc(C#N)c(SCC#N)nc12,-66.7,/,/,.,.
Cn1c(=O)c2cc(NC(=O)Nc3cccnc3)ccc2n1Cc1ccc(Cl)cc1,-97,/,/,/,.
O=C(COc1nncc2ccccc12)Nc1c(F)c(F)c(F)c(F)c1F,.,.,.,.,.
CCOc1ccc(CN2CCN(C(=O)c3cccc4ccccc34)CC2)cc1,?,/,/,7.08µM,?
CCCC[C@H](CCC(=O)Nc1ccc(C(=O)OC)cc1)C(=O)O,/,.,/,/,/
COCCN(C(=O)COC(=O)/C=C/c1ccco1)c1c(N)n(Cc2ccccc2)c(=O)[nH]c1=O,.,.,.,.,.
O=C(CN1CCN(Cc2ccc(Cl)cc2)C1=O)NCCCN1CCN(c2ccc(F)cc2)CC1,-75.4,13µM,.,10µM,?
O=C(CN1CCCC1)Nc1cc(C(F)(F)F)ccc1Cl,.,?,.,.,.
O=C(NCCc1ccccc1)c1ccc2c(c1)OCO2,-78.7,1.26µM,1.12µM,.,7.94µM
Cc1ccc(S(=O)(=O)Nc2ccc(N3CCOCC3)cc2)cc1C,.,.,.,.,.
COc1ccc(/C=C/C(=O)NC(C)CCc2ccccc2)cc1 (centres undefined),-60.2,.,.,.,.
CN(C)c1ccc(C(CNC(=O)c2ccc(C(C)(C)C)cc2)N2CCOCC2)cc1 (centres undefined),.,/,?,/,.
SMILES,HCMV antiviral,MARV entry inh,Lassa entry inh,HCV inh,FMDV inh
COC(=O)[C@@]1(Cc2ccc(OC)cc2)[C@H]2c3cc(C(=O)N4CCCC4)n(Cc4ccc(S(C)(=O)=O)cc4)c3C[C@H]2CN1C(=O)c1ccccc1,-66,/,/,/,.
COc1ccc(CN2C(=O)C(n3cccc3)c3ccccc32)cc1 (centres undefined),.,/,/,/,/
O=C(Nc1ccccc1)c1nc[nH]c1C(=O)N1CCN(c2ccccc2)CC1,?,/,/,.,.
Cc1cc(F)ccc1NC(=O)c1cnccn1,.,.,/,.,.
CCNS(=O)(=O)c1ccc(NC(=O)Nc2ccccc2OC)cc1,.,.,.,?,.
COc1ccc(N2CCN(c3nc4ccc(C(=O)c5ccccc5)cc4n4cnnc34)CC2)cc1,.,/,.,/,.
CC/C(C)=N\Nc1nc(-c2cc3cc(OC)ccc3oc2=O)cs1,.,?,.,8.9µM,.
COc1ccc(C(=O)c2sc(Nc3cccc(OC)c3)c(C(=O)Nc3cccc(C)c3C)c2N)cc1,-70,21µM,?,.,.
O=C(CSc1n[nH]c(-c2ccccn2)n1)Nc1ccccc1,-79.0,?,?,?,.
N#Cc1cnn(-c2ccccc2)c1N,.,.,?,?,/
Cc1c(C(=O)c2ccccc2)c2ccccc2n1C,.,/,/,.,.
c1ccc(-c2cn(-c3ccccc3)c3[n+]2CCCS3)cc1,.,?,.,.,?
CC1CCC(C(C)C)C(OCC(O)CN2CCN(Cc3ccccc3)CC2)C1 (centres undefined),?,?,8.9µM,?,?
